Measurements taken from article PMC4336329 (PLoS ONE, 2015).
Among all 310,000 compounds or so, about 14,000 (4.5%) showed an effect of 50% or more. The effect is printed as a negative number. This is one part of a sample in which strong results are shown more often than they occur.

Molecular target: human ether-à-go-go-related gene (hERG) potassium channel (human, UniProt Q12809)
Experiment: primary screen, population patch clamp on CHO cells stably expressing hERG; higher = less effect of the substance
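Further: peak tail current of the secondary pulse compared with the same well before compound.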

human ether-à-go-go-related gene (hERG) potassium channel, sequence (Q12809 whole entry, looked up): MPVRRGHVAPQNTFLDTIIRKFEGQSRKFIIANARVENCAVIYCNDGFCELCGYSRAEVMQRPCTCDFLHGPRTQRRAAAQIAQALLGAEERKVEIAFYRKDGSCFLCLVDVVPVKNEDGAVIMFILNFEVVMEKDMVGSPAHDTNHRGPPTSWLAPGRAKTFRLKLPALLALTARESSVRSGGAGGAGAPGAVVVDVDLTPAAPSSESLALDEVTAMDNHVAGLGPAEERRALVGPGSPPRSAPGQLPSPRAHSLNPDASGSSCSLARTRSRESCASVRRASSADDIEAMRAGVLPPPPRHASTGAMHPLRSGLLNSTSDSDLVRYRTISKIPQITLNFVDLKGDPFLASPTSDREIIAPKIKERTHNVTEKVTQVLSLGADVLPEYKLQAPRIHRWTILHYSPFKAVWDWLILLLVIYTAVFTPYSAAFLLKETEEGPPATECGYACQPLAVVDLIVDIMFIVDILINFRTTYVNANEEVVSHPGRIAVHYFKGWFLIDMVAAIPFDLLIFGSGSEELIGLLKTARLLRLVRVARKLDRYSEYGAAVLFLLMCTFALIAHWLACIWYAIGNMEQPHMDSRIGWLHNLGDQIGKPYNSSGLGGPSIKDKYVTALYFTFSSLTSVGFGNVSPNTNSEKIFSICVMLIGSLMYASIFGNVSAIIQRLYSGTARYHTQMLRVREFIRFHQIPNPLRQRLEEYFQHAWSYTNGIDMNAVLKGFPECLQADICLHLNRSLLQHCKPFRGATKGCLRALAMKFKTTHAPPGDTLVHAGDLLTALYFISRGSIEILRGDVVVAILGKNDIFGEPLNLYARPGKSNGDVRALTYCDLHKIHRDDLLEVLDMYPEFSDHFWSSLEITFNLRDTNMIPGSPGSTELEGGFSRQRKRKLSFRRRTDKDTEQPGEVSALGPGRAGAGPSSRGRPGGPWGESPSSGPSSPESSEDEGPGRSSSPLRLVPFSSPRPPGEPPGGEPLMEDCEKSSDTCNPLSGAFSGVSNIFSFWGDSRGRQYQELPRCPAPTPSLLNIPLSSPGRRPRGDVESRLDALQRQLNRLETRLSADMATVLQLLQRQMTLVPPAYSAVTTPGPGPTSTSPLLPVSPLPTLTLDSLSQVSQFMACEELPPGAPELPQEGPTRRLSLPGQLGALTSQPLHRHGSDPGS

Structure (SMILES)	hERG current change (%, negative = inhibition) at 10uM [%]
Cc1c(Nc2nc3ccccc3nc2NS(=O)(=O)c2ccccc2)c(=O)n(-c2ccccc2)n1C	-67.1
Cc1oc(-c2ccccc2)nc1CC(=O)O	8.97
O=C(Cc1ccc(F)cc1)N/N=C/c1ccncc1	-8.56
CCOC(=O)N1CCN(Cc2ccc(OCC(O)CN3CCCCC3)cc2)CC1 (centres unmarked)	15.7
Cn1c(CCN2CCCCC2)nc2cc(NS(=O)(=O)c3ccc(Cl)cc3)ccc21	-73.8
CC(C)Cn1c(N)c(C(=O)COC(=O)CN2C(=O)C3CC=CCC3C2=O)c(=O)n(C)c1=O (centres unmarked)	-4.23
CC(=O)N1c2ccc(S(=O)(=O)NCCC(=O)NCCc3cccc(C)c3)cc2CC1C (centres unmarked)	-4.31
C/C(=N\N1C(C)CCCC1C)c1ccccc1O (centres unmarked)	14.1
O=c1[nH]c(=S)n(CCC2=CCCCC2)c(O)c1C=NCc1cccnc1	-0.946
Cc1cccc(C(CC(=O)N2CCCC2)c2ccccc2)c1O (centres unmarked)	-19.4
O=C(Cn1nnc(-c2ccccc2-n2cnnn2)n1)NCc1ccccc1	-5.93
COC(=O)[C@H](CCSC)NC(=O)Nc1ccc(C)c(C)c1	-83.6
O=C(NCCN1CCOCC1)c1ccc(F)cc1	1.66
O=C(c1ccccc1O)N1CCOCC1	3.51
CSCCC(NC(=O)COc1cccc2ccccc12)C(=O)O (centres unmarked)	0.83
O=C(NCC(=O)N1CCN(c2ccccc2O)CC1)c1cccs1	3.84
COCCCNC(=O)CN(C1CCCCC1)S(=O)(=O)c1ccc(C)cc1	-0.742
CCN1CC(CN(C)Cc2nc(-c3ccco3)oc2C)CC1=O (centres unmarked)	10.4
CCOc1cc(/C=C2/C(=N)N3C(=NC2=O)SN=C3S(=O)(=O)C(C)C)ccc1OC(=O)c1ccco1	3.02
Cc1cccn2c(=O)c3cc(C#N)c(=N)n(CCCN4CCOCC4)c3nc12	-80
O=C(COc1ccccc1Cl)Nc1ccc2c(c1)OCO2	11.1
CCn1c(=O)[nH]c(=O)c2c(N)c(C(=O)c3cc(F)ccc3F)sc21	-57.4
Cc1cc(O)c2c(C)c(CC(=O)N3CCN(C(=O)C4COc5ccccc5O4)CC3)c(=O)oc2c1 (centres unmarked)	-28

Structure (SMILES)	hERG current change (%, negative = inhibition) at 10uM [%]
Cc1cc2oc(=O)cc(CN3CCN(Cc4ccccc4)CC3)c2cc1Cl	-22.8
CCN(CC)Cc1ccccc1CNC(=O)c1cccc(S(=O)(=O)Nc2ccc3c(c2)OCO3)c1	-71.3
NC1=NC(=Nc2ccccc2)c2ccccc21	8.33
NC(=O)C1CCN(C2=C(NS(=O)(=O)c3ccc(Cl)cc3)C(=O)c3ccccc3C2=O)CC1	-38.3
S=C(c1c[nH]c2ccccc12)N1CCCC1	9.74
COc1ccc(OC)c(CN2CCC(Cc3ccccc3)CC2)c1.O=C(O)C(=O)O	-69.4
CC(C)C(=O)NNS(=O)(=O)c1ccccc1[N+](=O)[O-]	3.1
CCc1ccccc1N(CC(=O)N1CCN(c2ccccc2F)CC1)S(C)(=O)=O	0.701
CCCC(c1nnnn1Cc1ccco1)N1CCN(c2ccccc2)CC1.Cl (centres unmarked)	-19.6
COc1ccc2nc(C)cc(NCc3ccc(F)cc3)c2c1	-61.6
c1ccc(COc2ccccc2CNC2CCCC2)cc1	-39.7
CCOC(=O)C1(Cc2ccccc2)CCN(Cc2ccon2)CC1	0.71
Cc1nc2cc(NC(=O)CS(=O)(=O)c3ccccc3)ccc2s1	-23.8
COC(=O)CNC(=O)CSc1nnc(-c2ccc(OC)cc2)n1CC(C)C	4.97
CCc1ccc(NC(=O)c2ccc3c(=O)n4c(nc3c2)CCCCC4)cc1	-46.8
CN(Cc1ccccc1)CC1CCCN(CCc2ccccc2F)C1 (centres unmarked)	-49.9
CCOC(=O)c1ccccc1N/C=C/C(=O)c1cccs1	-14.9
O=C(NC1CCS(=O)(=O)C1)c1ccc(S(=O)(=O)N2CCCCC2)cc1 (centres unmarked)	1.86
CCCCN(C)CCN1C(=O)C2C(C(=O)Nc3ccc(Cl)cc3)C3C=CC2(O3)C1C(=O)NC1CCCCC1 (centres unmarked)	-70.2
O=C(CN1CCN(Cc2ccc(Cl)cc2)C1=O)NCc1cccs1	-57.6
O=C(CCN1CCOCC1)Nc1c(-c2ccccc2)c2cc(Br)ccc2[nH]c1=O	-11.9
C=CCC1C=CCC(CC=C)N1C(=O)c1ccccc1[N+](=O)[O-] (centres unmarked)	-3.17
COc1ccc(-c2cc(C3CCNCC3)[nH]n2)cc1	18.7

Structure (SMILES)	hERG current change (%, negative = inhibition) at 10uM [%]
CN1CCC(=O)N(CCSc2ccc(Br)cc2)CC1	-25.5
O=C(O)/C=C/C(=O)Nc1ccc(Oc2ncnc3cc(Cl)ccc23)nc1	18.4
CC1(C)CC(=O)C(C=NCC2CCN(C(=S)Nc3ccccc3)CC2)=C(O)C1	-3.98
O=C(O)c1ccc(NS(=O)(=O)c2ccc3c(c2)C(=O)c2ccccc2C3=O)cc1	18.5
Cc1ccc(C)c(Cn2nnc3c(=O)[nH]c(C4CCN(C(=O)c5cccs5)CC4)nc32)c1	-66.5
CC(=O)Nc1nnc(COc2ccc(Cl)cc2)s1	30.7
Nn1c(COc2ccccc2)nnc1SCc1cc(=O)[nH]c2ccccc12	-14.3
CCC(=O)Nc1cc(-c2cc3ccccc3oc2=O)ccc1OC	-29.6
Cc1noc(C)c1C(=O)OCC(=O)N1CCN(S(=O)(=O)c2ccc3ccccc3c2)CC1	-0.697
Cc1ccc(Cn2c(CCC(=O)O)nc3ncccc3c2=O)cc1	13.4
NC(=O)Cn1cc(C(=O)c2ccccc2F)c2ccccc21	25.1
CSc1ncccc1C(=O)NCCc1ccccc1	7.94
CCOc1ccc(Nc2ncnc(N)n2)cc1	10.3
O=[N+]([O-])c1cc(Cl)ccc1Nc1ccccc1	9.85
COc1ccc(C(CC(=O)O)N2Cc3ccccc3C2=O)cc1 (centres unmarked)	14.4
COc1ccc(S(=O)(=O)N2CCC3(CC2)OCCN3S(=O)(=O)c2cccs2)cc1	-23.8
Cc1c(NC(=O)COC(=O)/C=C/c2ccc(Cl)cc2)c(=O)n(-c2ccccc2)n1C	28.5
O=C(CSc1ccc2nnc(-c3cccnc3)n2n1)Nc1ccccc1C(F)(F)F	-33.3
CCCNC(=O)N1[C@H]2CC[C@@H]1C(C(=O)OC)=C(c1ccc(F)cc1OCc1ccccc1)C2	-23.3
CCCCNC(=O)c1ccc2c(c1)ncn2C1CCCC1	-16.7
CCc1ccc(CNC(=O)c2cc3c(C)nc4ccccc4c3o2)cc1	-11.5
Cn1c(CN2CCN(C(=O)c3ccccc3)CC2)nc2cc([N+](=O)[O-])ccc21	-67.3
C=CCNC(=S)N1CCC(Cc2ccccc2)CC1	-25.9

Structure (SMILES)	hERG current change (%, negative = inhibition) at 10uM [%]
CCN(CC)CCNC(C(=O)Nc1cccc(C(C)=O)c1)c1ccccc1.O=C(O)C(=O)O (centres unmarked)	-79.1
COC(=O)c1ccc(COc2ccc3ccc(=O)oc3c2)o1	8.66
Cc1cc(C(=O)OCC(=O)NCc2ccco2)c(C)n1-c1ccc(F)cc1	-28.3
O=C(CCN1C(=O)c2ccccc2C1=O)NCc1ccccc1	10.2
CCOC(=O)c1cnc2c(cnn2C)c1NCCC(O)C(F)(F)F (centres unmarked)	0.469
O=C(NCc1ccncc1)C(=O)C1C(=O)Nc2ccccc21 (centres unmarked)	11.6
CCN1CCN(S(=O)(=O)c2ccc(Oc3ccccc3OC)cc2)CC1	-15
COc1ccc(C[C@H]2NC[C@H](O)[C@H]2OC(C)=O)cc1	5.98
O=C(COC(=O)C12CC3CC(CC(Cl)(C3)C1)C2)Nc1ccc2[nH]c(=O)[nH]c2c1	11.5
Cc1nn(CC(=O)Nc2ccc(Cl)c(S(=O)(=O)N(C)C)c2)c(C)c1[N+](=O)[O-]	-61.3
COc1ccccc1C(=O)NC(=O)COc1cc(Cl)ccc1Cl	0.882
O=S(=O)(N1CCCCC1)N1CCN(CC(O)COc2ccc3cc(Br)ccc3c2)CC1 (centres unmarked)	7.33
CCOC(=O)c1cc2c(=O)n3ccccc3nc2n(Cc2ccco2)c1=NC(=O)c1ccc(OC)cc1OC	-54.2
COc1cc(C=O)ccc1OCCCOc1ccc([N+](=O)[O-])cc1	-10.8
COc1cc(OC)c(OC)cc1CN1CCN(C(=O)COc2ccc3ccccc3c2)CC1.O=C(O)C(=O)O	-36.4
c1ccc(COc2ccccc2CNc2nn[nH]n2)cc1	13.1
CCN1CCN(CCNC(=O)C2CCCN(Cc3nc(-c4cccc(Cl)c4)oc3C)C2)CC1 (centres unmarked)	-6.73
CN1C(=O)OC(C)(C)C1=O	-2.78
COc1ccc(C)cc1NS(=O)(=O)c1cccc2nonc12	-10.7
Cc1cc(O)c(CN2CC=C(c3ccccc3)CC2)cc1C(C)C	-14.1
